Inconclusive results are not listed. Where a call stands in place of a potency, no number is given. Unmarked numbers belong to inactive results. The source made the active and inactive calls. Calls come from the whole dose curve; as a rule, active = well fitted cell-killing curve with a large enough effect; inconclusive = small, poorly fitted or top-dose-only effect; inactive = no such curve, though single readings can be large or run the other way.
Potency is the fitted concentration of half-maximal effect.

A short description of the assay: qHTS of pediatric cancer cell lines to identify multiple opportunities for drug repurposing: Primary screen for MG 63 (6-TG R) cells (AID 1347105). Note: nearly all actives have a fitted effect of over 50% in size. The conditions noted are these: MG 63 (6-TG R) viability, CellTiter-Glo, 48 h; series mostly up to 46 µM. The text has this: Drug repurposing or repositioning has been offered as a strategy for drug development in oncology programs. This approach has special potential for childhood cancers and other rare or orphan diseases, where the expected return on new drug development has been a disincentive to pharmaceuticals. […] In this project we exploit the poly-pharmacology of drugs to discover new indications via phenotypic screening of a panel of 19 well-characterized cell lines derived from solid tumors seen in children and adolescents. The goal is to identify approved drugs with previously unrecognized anticancer properties that has the potential to reveal new mechanisms and biological processes involved in carcinogenesis or drug resistance. We employed a titration-based paradigm (quantitative high-throughput screening or qHTS), where all compounds were tested at multiple concentrations for their effect on cell viability. Concentration-response curves (CRCs) were derived directly from the primary screen, and both potency and efficacy values were used to identify compounds with robust bioactivity profiles. We screened the NIH Chemical Genomics Center (NCGC) Pharmaceutical Collection (NPC) and Mechanism Interrogation Plate (MIPE) small molecule collections of approved and investigational compounds against these cell lines; and measured metabolically active cells after 48 hours of compound treatment as a proxy for cell viability. […] Assay Submitter: Nathalia J. Martinez, National Center for Advancing Translational Sciences, National Institutes of Health, Rockville, MD, USA; email: natalia.martinez@nih.gov Shen, M et al. Quantitative high-throughput phenotypic screening of pediatric cancer cell lines identifies multiple opportunities for drug repurposing. Oncotarget 2017 Dec 19;9(4):4758-4772. PMID 29435139.
The cells were obtained from University of North Carolina (UNC), Pediatric Preclinical Testing Program (PPT), and Coriell Institute (CI). qHTS cell viability assay: Cells were assayed in growth media at a density of 500-1,000 cells/well. Five microliters of cells were dispensed into 1,536-well, white, solid-bottom, TC-treated plates (Greiner Bio One) using a multidrop dispenser and incubated at 37 degrees C, 5% CO2, under a humidified atmosphere for 5 hours. Twenty-three nanoliters of compounds and controls (neutral control DMSO or positive control bortezomib at final concentration of 2.3 µM) were subsequently transferred by Kalypsys pintool. For primary screens, the MIPE collection was tested at 11-point dilutions (final concentrations range from 0.78 nM to 46 µM) and the NPC collection at 8-point dilutions (final concentrations range from 0.59 nM to 46 µM). Compounds tested in follow-up screens were assayed at 11-point dilutions. Cells were incubated for 48 hours, followed by addition of 3 µL of CellTiter-Glo (Promega). After a 15 min incubation at room temperature, samples were analyzed for luminescence intensity using a ViewLux High-throughput CCD imager equipped with clear filters.
In general terms: In qHTS, concentration-response curves come from the screen itself.
For the compound `O=C(O)CP(=O)(O)O`, the Potency result was “inactive”.

Consider `NCCCNCCSP(=O)(O)O`, for which the activity change, negative = cytotoxic is -7.37% [at 9.22 µM].

On to `CCCCNc1ccc(C(=O)OCCN(C)C)cc1`, for which the Potency entry is “inactive”.

As for `CNC1(C)C2CCC(C2)C1(C)C` (stereo not given), the Potency entry is “inactive”.

As to `CCO/C([O-])=N/c1c[n+](N2CCOCC2)no1`, the Potency entry was “inactive”.

`CNCCC(Oc1ccccc1OC)c1ccccc1` (stereo not given): the Potency result was “inactive”.

On to `CCCCCN(CCCCC)C(=O)C(CCC(=O)O)NC(=O)c1ccc(Cl)c(Cl)c1` (stereo not given), for which the Potency result is “inactive”.

Regarding `C[C@@H](O)[C@H]1C(=O)N2C(C(=O)O)=C(SCCN=CN)C[C@H]12`, the Potency result is “inactive”.

In the case of `CN(C)CCN(Cc1cccs1)c1ccccn1`, the Potency entry was “inactive”.

With `c1cnc(N2CCN(Cc3ccc4c(c3)OCO4)CC2)nc1`, the Potency result is “inactive”.

As to `CC[N+](C)(C)c1cccc(O)c1`, the Potency entry is “inactive”.

With `O=C(CCCN1CCC(O)(c2cccc(C(F)(F)F)c2)CC1)c1ccc(F)cc1`, the Potency result was “inactive”.

Turning to `Cc1ccc(=O)n(-c2ccccc2)c1`, the Potency entry is “inactive”.

As to `O=C(CCNNC(=O)c1ccncc1)NCc1ccccc1`, the Potency entry was “inactive”.

As for `COc1cc(Cc2cnc(N)nc2N)cc(OC)c1OC`, the Potency entry was “inactive”.

Take `CN(C)CCCN1c2ccccc2Sc2ccc(C(F)(F)F)cc21`: the Potency result is “inactive”.

In the case of `CCCCNC(=O)NS(=O)(=O)c1ccc(C)cc1`, the Potency result was “inactive”.

For the compound `CC1=NS(=O)(=O)c2cc(Cl)ccc2N1`, the Potency result was “inactive”.

With `NC(N)=N/N=C/c1c(Cl)cccc1Cl`, the Potency entry was “inactive”.

In the case of `CCN(CC)CC(=O)Nc1c(C)cccc1C`, the Potency entry is “inactive”.

On to `CN=C(NC#N)NCCSCc1nc[nH]c1C`, for which the Potency entry was “inactive”.

In the case of `CC1=C(C)C(=O)C(CCCCC#CCCCC#CCO)=C(C)C1=O`, the Potency result is “inactive”.

As to `c1ccc2c(c1)CCCC2C1=NCCN1` (stereo not given), the Potency result was “inactive”.

Consider `CN1CCN(CC(=O)N2c3ccccc3C(=O)Nc3cccnc32)CC1`, for which the activity change, negative = cytotoxic was 3.64% [at 4.84 µM].

In the case of `CCCCCCCC/C=C\CCCCCCCC(=O)NCc1ccc(O)c(OC)c1`, the Potency entry was “inactive”.

Consider `C[N+](C)(C)CCCCCCCCCC[N+](C)(C)C`, for which the Potency result is “inactive”.

In the case of `COC(=O)[C@@H](N)Cc1ccc(O)c(O)c1`, the Potency entry is “inactive”.

Consider `CCn1nc(C(=O)O)c(=O)c2cc3c(cc21)OCO3`, for which the Potency entry was “inactive”.

Turning to `CC(C)(Oc1ccc(CCNC(=O)c2ccc(Cl)cc2)cc1)C(=O)O`, the Potency entry was “inactive”.

Regarding `C[n+]1cc2c3c(ccc2c2ccc4cc5c(cc4c21)OCO5)OCO3`, the Potency was 2310 nM (active).

In the case of `CCC(=O)c1ccc2c(c1)N(CCCN(C)C)c1ccccc1S2`, the Potency entry was “inactive”.

For `Fc1ccc(C(c2ccc(F)cc2)N2CCN(C/C=C/c3ccccc3)CC2)cc1`, the Potency result is “inactive”.

Take `CN(C)C(=O)Oc1cccc([N+](C)(C)C)c1`: the Potency result was “inactive”.

For the compound `CN(C)CC[C@@H](c1ccc(Br)cc1)c1ccccn1`, the Potency result was “inactive”.

Take `CN1CCN(C2=Nc3ccccc3Oc3ccc(Cl)cc32)CC1`: the Potency entry is “inactive”.

Regarding `NC(=O)c1ncn([C@@H]2O[C@H](CO)[C@@H](O)[C@H]2O)c1O`, the Potency entry is “inactive”.

For the compound `COc1ccc2c(c1OC)C(=O)O[C@@H]2[C@H]1c2c(cc3c(c2OC)OCO3)CCN1C`, the Potency result was “inactive”.

On to `C[C@]12CC[C@@H]3c4ccc(O)cc4C[C@@H](CCCCCCCCCS(=O)CCCC(F)(F)C(F)(F)F)[C@H]3[C@@H]1CC[C@@H]2O` (stereo not given in full), for which the Potency entry is “inactive”.

For `Cc1scc2c1N(C(=O)CN1CCN(C)CC1)c1ccccc1NC2=O`, the Potency result is “inactive”.

Regarding `C#CCN(C)CCCOc1ccc(Cl)cc1Cl`, the Potency entry is “inactive”.

Values taken from PubChem BioAssay (NCATS).
